Several values for one entry are separate records, joined by “and”; a condition that tells them apart may be missing. Equal entries are not always repeated. Some compounds were tested as several samples or in several runs, with calls that do not always agree. Activity calls are given as the source filed them. How the source made its calls: active means hit-call score of the fitted dose curve at least 0.9, where 1 is the maximum; inactive means score below 0.9.

The nature of test [1]: BSK_CASM3C_SRB: Viability Assessment in the BioMAP Diversity Plus: CASM3C Assay (AID 2283050).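 Further: total protein by SRB staining as cytotoxicity measure in parallel cultures; cells exposed to compound for 24 h.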 The conditions noted are these: primary human coronary artery smooth muscle cells.
Read-out in test [2]: Thrombomodulin, THBD (gene 7056)
Put plainly: BSK_CASM3C_Thrombomodulin: BioMAP Diversity Plus: CASM3C Assay for Thrombomodulin Biomarker Activity (AID 2283051).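 Further: thrombomodulin protein level measured by ELISA 24 h after dosing.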 The conditions noted are these: primary human coronary artery smooth muscle cells; actives raise or lower the signal.

Read-out in test [3]: Tissue Factor, F3 (gene 2152)
Description: BSK_CASM3C_TissueFactor: BioMAP Diversity Plus: CASM3C Assay for Tissue Factor Biomarker Activity (AID 2283052).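 Further: cell surface tissue factor protein level read by ELISA.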 The following applies: primary human coronary artery smooth muscle cells; actives raise or lower the signal.

Read-out in test [4]: Interferon-gamma inducible Protein 10 (IP10), CXCL10 (gene 3627)
Put plainly: BSK_hDFCGF_IP10: BioMAP Diversity Plus: hDFCGF Assay for Interferon-gamma inducible Protein 10 (IP10) Biomarker Activity (AID 2283053). The following applies: primary human foreskin fibroblasts; actives raise or lower the signal. Put shortly: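 ELISA quantification of IP-10 after a 24 h chemical exposure of human dermal foreskin fibroblast primary cultures. Both increases and decreases versus DMSO fitted.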

Read-out in test [5]: Urokinase-type plasminogen activator receptor (uPAR), PLAUR (gene 5329)
Description: BSK_CASM3C_uPAR: BioMAP Diversity Plus: CASM3C Assay for Urokinase-type plasminogen activator receptor (uPAR) Biomarker Activity (AID 2283054).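 Further: cell-surface uPAR protein level quantified by ELISA.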 The following applies: primary human coronary artery smooth muscle cells; actives raise or lower the signal.

Read-out in test [6]: Vascular cell adhesion molecule 1 (VCAM1), VCAM1 (gene 7412)
Description: BSK_CASM3C_VCAM1: BioMAP Diversity Plus: CASM3C Assay for Vascular cell adhesion molecule 1 (VCAM1) Biomarker Activity (AID 2283055).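 Further: VCAM-1 protein level quantified by ELISA on the cells.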 The conditions noted are these: primary human coronary artery smooth muscle cells; actives raise or lower the signal.

Read-out in test [7]: Collagen III, COL3A1 (gene 1281)
Description: BSK_hDFCGF_CollagenIII: BioMAP Diversity Plus: hDFCGF Assay for Collagen III Biomarker Activity (AID 2283056). The following applies: primary human foreskin fibroblasts; actives raise or lower the signal. The procedure, abridged:
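ELISA read-out of collagen III from human skin fibroblast cultures sampled 24 h post-dosing. Values were derived by bidirectional fitting relative to the DMSO vehicle control.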

Read-out in test [8]: Epidermal growth factor receptor (EGFR), EGFR (gene 1956)
Description: BSK_hDFCGF_EGFR: BioMAP Diversity Plus: hDFCGF Assay for Epidermal growth factor receptor (EGFR) Biomarker Activity (AID 2283057). The conditions noted are these: primary human foreskin fibroblasts; actives raise or lower the signal. The procedure, abridged:
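EGFR levels by ELISA in human dermal fibroblast cultures, 24 h post-treatment, fitted bidirectionally versus DMSO. Parallel wells stained with sulforhodamine B to detect overt cytotoxicity.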

The nature of test [9]: BSK_hDFCGF_Proliferation: Cell Proliferation Assessment in the BioMAP Diversity Plus: hDFCGF Assay (AID 2283059).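 Further: curves fitted for both rise and fall of signal versus DMSO baseline.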 The following applies: primary human foreskin fibroblasts. Put shortly:
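This proliferation readout used SRB total-protein staining of human foreskin fibroblasts […], normalized to DMSO with bidirectional curve fitting.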

Read-out in test [10]: Macrophage colony-stimulating factor (MCSF), CSF1 (gene 1435)
Put plainly: BSK_hDFCGF_MCSF: BioMAP Diversity Plus: hDFCGF Assay for Macrophage colony-stimulating factor (MCSF) Biomarker Activity (AID 2283060). The conditions noted are these: primary human foreskin fibroblasts; actives raise or lower the signal. Put shortly: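 Primary human foreskin fibroblasts dosed with chemical; 24 h later, M-CSF quantified by ELISA; curves fitted in both directions vs DMSO negative control.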

A short description of test [11]: BSK_hDFCGF_SRB: Viability Assessment in the BioMAP Diversity Plus: hDFCGF Assay (AID 2283061).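 Further: cells exposed to compound for 24 h before the read.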 The conditions noted are these: primary human foreskin fibroblasts. Put shortly:
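Readout is SRB absorbance at 560 nm, reflecting total protein in parallel cultures of human foreskin fibroblasts harvested 24 h after chemical dosing. Activity was fitted bidirectionally relative to DMSO.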

Read-out in test [12]: TIMP metallopeptidase inhibitor 1 (TIMP1), TIMP1 (gene 7076)
Put plainly: BSK_hDFCGF_TIMP1: BioMAP Diversity Plus: hDFCGF Assay for TIMP metallopeptidase inhibitor 1 (TIMP1) Biomarker Activity (AID 2283062). The conditions noted are these: primary human foreskin fibroblasts; actives raise or lower the signal. The procedure, abridged: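 Human skin fibroblasts (primary), hDFCGF system; compound exposure 24 h; TIMP-1 by ELISA; bidirectional fit vs DMSO negative control; overt cytotoxicity by SRB in parallel wells.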

Read-out in test [13]: Monokine induced gamma interferon (MIG), CXCL9 (gene 4283)
Description: BSK_hDFCGF_MIG: BioMAP Diversity Plus: hDFCGF Assay for Monokine induced gamma interferon (MIG) Biomarker Activity (AID 2283063). The conditions noted are these: primary human foreskin fibroblasts; actives raise or lower the signal. Put shortly:
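Chemicals were added to primary human foreskin fibroblast cultures, which were sampled 24 h later. MIG levels were then quantified by ELISA and responses fitted in both directions relative to DMSO.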

Read-out in test [14]: Matrix Metallopeptidase 1 (MMP1), MMP1 (gene 4312)
Put plainly: BSK_hDFCGF_MMP1: BioMAP Diversity Plus: hDFCGF Assay for Matrix Metallopeptidase 1 (MMP1) Biomarker Activity (AID 2283064). The following applies: primary human foreskin fibroblasts; actives raise or lower the signal. The procedure, abridged: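 Human foreskin fibroblasts exposed to chemical for 24 h; MMP1 detected by ELISA, with DMSO as baseline for bidirectional fitting.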

Read-out in test [15]: Vascular cell adhesion molecule 1 (VCAM1), VCAM1 (gene 7412)
Put plainly: BSK_hDFCGF_VCAM1: BioMAP Diversity Plus: hDFCGF Assay for Vascular cell adhesion molecule 1 (VCAM1) Biomarker Activity (AID 2283065).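 On AC50: VCAM-1 protein level quantified by ELISA after 24 h chemical exposure.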 The following applies: primary human foreskin fibroblasts; actives raise or lower the signal. The procedure, abridged:
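Human foreskin fibroblast primary cells, chemical exposure 24 h; VCAM-1 by ELISA; bidirectional fit, DMSO = negative control/baseline.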

Read-out in test [16]: Plasminogen activator inhibitor-1 (PAI1), SERPINE1 (gene 5054)
Put plainly: BSK_hDFCGF_PAI1: BioMAP Diversity Plus: hDFCGF Assay for Plasminogen activator inhibitor-1 (PAI1) Biomarker Activity (AID 2283066). The following applies: primary human foreskin fibroblasts; actives raise or lower the signal. Put shortly:
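PAI-1 levels in human dermal foreskin fibroblasts were quantified by ELISA 24 h after dosing, with gain or loss analysed against DMSO. Overt cytotoxicity was checked by sulforhodamine B total-protein staining in parallel cultures.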

Read-out in test [17]: Intercellular Adhesion Molecule 1 (ICAM1), ICAM1 (gene 3383)
Put plainly: BSK_KF3CT_ICAM1: BioMAP Diversity Plus: KF3CT Assay for Intercellular Adhesion Molecule 1 (ICAM1) Biomarker Activity (AID 2283067). The conditions noted are these: primary human keratinocytes with fibroblasts; actives raise or lower the signal. Put shortly: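 ICAM-1 levels are measured by ELISA 24 h after dosing a primary human co-culture of keratinocytes and foreskin fibroblasts. Activity in either direction is fitted relative to DMSO vehicle.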

Read-out in test [18]: Interferon-gamma inducible Protein 10 (IP10), CXCL10 (gene 3627)
Put plainly: BSK_KF3CT_IP10: BioMAP Diversity Plus: KF3CT Assay for Interferon-gamma inducible Protein 10 (IP10) Biomarker Activity (AID 2283068). The conditions noted are these: primary human keratinocytes with fibroblasts; actives raise or lower the signal. Put shortly: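 Signal is secreted/surface IP-10 by ELISA in a human primary skin co-culture of keratinocytes and foreskin fibroblasts, taken 24 h post-dosing; DMSO served as negative control.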

The nature of test [19]: BSK_KF3CT_SRB: Viability Assessment in the BioMAP Diversity Plus: KF3CT Assay (AID 2283069).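 Further: read 24 h after compound addition; fitted for both signal gain and loss against DMSO baseline.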 The conditions noted are these: primary human keratinocytes with fibroblasts. Put shortly:
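Overt cytotoxicity is assessed as total protein by sulforhodamine B staining in parallel human skin co-cultures at 24 h after dosing. DMSO serves as negative control and baseline.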

Read-out in test [20]: Interleukin-8 (IL8), CXCL8 (gene 3576)
Description: BSK_hDFCGF_IL8: BioMAP Diversity Plus: hDFCGF Assay for Interleukin-8 (IL8) Biomarker Activity (AID 2283058). The conditions noted are these: primary human foreskin fibroblasts; actives raise or lower the signal. The procedure, abridged:
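Cells used are human skin primary fibroblasts. Chemical is added, cultures run 24 h, then IL-8 is quantified by ELISA, and gain or loss versus DMSO control is fitted in both directions.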

With `COP(=O)(OC)C(O)C(Cl)(Cl)Cl` (centres undefined), the outcome in [1], in [2], in [3], in [4], in test [5] and in [6] was inactive. For the same compound, the outcome in test [7], in test [8], in [9], in test [10], in test [11] and in test [12] was inactive. Besides, the result in test [13], in test [14], in test [15], in [16], in [17] and in [18] was inactive. For the same compound, in test [19], the outcome was inactive.
For orientation: AC50 means the concentration at which the activity in the assay is half-maximal. `CCOC(=O)CC(SP(=O)(OC)OC)C(=O)OCC` (centres undefined): the outcome in test [1], in [2], in test [3], in test [4], in test [5] and in [6] was inactive. In addition, the result in test [8], in [20], in [9], in [10], in test [11] and in [12] was inactive. In addition, the outcome in [13], in test [14], in test [16], in test [17], in [18] and in [19] was inactive. Further, the AC50 in test [15] was 10.8 µM (active).
Consider `CSC1=N[C@@](C)(c2ccccc2)C(=O)N1Nc1ccccc1`, for which the outcome in test [1], in [2], in test [3], in test [4], in test [5] and in [6] was inactive. Also, the outcome in [8], in test [20], in test [10], in [11], in [12] and in [13] was inactive. The outcome in [14], in [15], in test [16], in test [17], in test [18] and in [19] was inactive. The half-maximal activity concentration (AC50) is 25 µM (active) in test [7] and 23.3 µM (active) in [9].
Regarding `O=[N+]([O-])c1cc(C(F)(F)F)c(Cl)c([N+](=O)[O-])c1Nc1ncc(C(F)(F)F)cc1Cl`, the AC50 in [1] is 2.04 µM (active) and 5.51 µM (active); in [3], 5.69 µM (active); in test [4] it was 2.13 µM (active) and 7.1 µM (active); in [5], 3.29 µM (active) and 5.5 µM (active); in [6], 2.86 µM (active) and 7.2 µM (active); in [8] it was 1.92 µM (active) and 5.48 µM (active). The AC50 in [20] is 2.78 µM (active) and 11.7 µM (active); in test [9] it was 546 nM (active) and 1.8 µM (active); in test [10] it was 1.17 µM (active) and 6.88 µM (active); in test [11], 810 nM (active) and 9.49 µM (active); in test [12] it was 1.12 µM (active); in [13] it was 1.32 µM (active) and 8.98 µM (active). Besides, the AC50 in test [14] is 1.59 µM (active) and 10.6 µM (active); in test [15], 954 nM (active) and 7.64 µM (active); in test [16], 859 nM (active) and 9.54 µM (active); in test [17], 1.15 µM (active) and 9.82 µM (active); in test [18] it was 7.9 µM (active); in test [19], 741 nM (active) and 5.95 µM (active). The result in test [2], in [3] and in test [12] was inactive.
For `CCOC(=O)COc1cc(-c2nn(C)c(OC(F)F)c2Cl)c(F)cc1Cl`, the outcome in test [1], in test [2], in test [3], in test [4], in test [5] and in test [6] was inactive. The outcome in [7], in test [8], in test [20], in test [9], in test [10] and in test [11] was inactive. The outcome in test [12], in test [13], in test [15], in test [16], in [17] and in [18] was inactive. In test [19], the outcome was inactive. For the same compound, in test [14], the AC50 was 148 nM (active).
With `CC(Oc1cccc(Cl)c1)C(=O)O` (centres undefined), the outcome in test [1], in test [2], in [3], in test [4], in test [5] and in [6] was inactive. The outcome in [7], in [8], in test [20], in [9], in test [10] and in test [11] was inactive. The outcome in test [12], in [13], in [14], in test [15], in test [16] and in test [17] was inactive. Besides, the outcome in test [18] and in test [19] was inactive.

(Values after PubChem BioAssay (EPA / NIEHS).)
